In PubChem BioAssay AID1159580 (chemical genetic matrix, 2015):
Screen size: about 5,500 compounds; about 2,000 (36%) were called active. Roughly 18% stayed inconclusive and do not appear here. Rule as the data show it: active = normalized growth mostly below about 0.91 (no sharp cut-off); inconclusive = no clear call, values can overlap the other calls; inactive = mostly above about 0.92. This is one part of the list.

Test: chemical genetic growth profiling, strain panel (AID 1159580);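 also: tested at 20 µM; growth read once vehicle control cultures reached saturation at 30 °C; 1 = growth at the plate median or of vehicle wells; lower values mean less growth of the strain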
Conditions: growth OD

Measured: normalized growth

Cc1c(C(N)=O)cc([N+](=O)[O-])cc1[N+](=O)[O-]
inactive: S. cerevisiae deletion strains, locus YJR066W, strain TOR1, hits give low values 0.991 | S. cerevisiae deletion strains, locus YKL009W, strain mrt4, hits give low values 0.972 | S. cerevisiae deletion strains, locus YKL068W, hits give low values 0.982 | S. cerevisiae deletion strains, locus YKL085W, strain MDH1 (second series), hits give low values 1.02 | S. cerevisiae deletion strains, locus YKL085W, strain MDH1, hits give low values 1.02 | S. cerevisiae deletion strains, locus YKL160W, strain elf1, hits give low values 0.988 | S. cerevisiae deletion strains, locus YKL190W, strain CNB1, hits give low values 0.996 | S. cerevisiae deletion strains, locus YKR001C, strain vps1, hits give low values 0.993 | S. cerevisiae deletion strains, locus YKR026C, strain gcn3, hits give low values 1.02 | S. cerevisiae deletion strains, locus YKR091W, strain srl3, hits give low values 1.02 | S. cerevisiae deletion strains, locus YLL001W, strain dnm1, hits give low values 1.02 | S. cerevisiae deletion strains, locus YLL026W, hits give low values 1.02 | S. cerevisiae deletion strains, locus YLL041C, strain sdh2, hits give low values 1.02 | S. cerevisiae deletion strains, locus YLR027C, strain aat2, hits give low values 1.01 | S. cerevisiae deletion strains, locus YLR039C, strain RIC1, hits give low values 0.988 | S. cerevisiae deletion strains, locus YLR058C, strain SHM2, hits give low values 0.99 | S. cerevisiae deletion strains, locus YLR102C, strain apc9, hits give low values 0.97 | S. cerevisiae deletion strains, locus YLR113W, strain HOG1, hits give low values 1.07 | S. cerevisiae deletion strains, locus YLR221C, strain rsa3, hits give low values 1.03 | S. cerevisiae deletion strains, locus YLR258W, strain gsy2, hits give low values 1.04 | S. cerevisiae deletion strains, locus YLR262C, strain YPT6 (second series), hits give low values 1.02 | S. cerevisiae deletion strains, locus YLR262C, strain YPT6, hits give low values 1.01 | S. cerevisiae deletion strains, locus YLR268W, strain sec22, hits give low values 0.979 | S. cerevisiae deletion strains, locus YLR320W, strain mms22, hits give low values 1.05 | S. cerevisiae deletion strains, locus YLR330W, strain CHS5, hits give low values 0.994 | S. cerevisiae deletion strains, locus YLR342W, strain FKS1 (second series), hits give low values 0.984 | S. cerevisiae deletion strains, locus YLR342W, strain FKS1, hits give low values 1.02 | S. cerevisiae deletion strains, locus YLR357W, strain rsc2, hits give low values 0.999 | S. cerevisiae deletion strains, locus YLR370C, strain arc18, hits give low values 1.04 | S. cerevisiae deletion strains, locus YLR371W, strain rom2, hits give low values 0.963 | S. cerevisiae deletion strains, locus YLR384C, strain iki3, hits give low values 1.03 | S. cerevisiae deletion strains, locus YLR418C, strain cdc73, hits give low values 0.972 | S. cerevisiae deletion strains, locus YML016C, strain PPZ1, hits give low values 0.989 | S. cerevisiae deletion strains, locus YML032C, strain rad52, hits give low values 0.978 | S. cerevisiae deletion strains, locus YML120C, strain ndi1, hits give low values 1.03 | S. cerevisiae deletion strains, locus YML124C, strain tub3, hits give low values 0.979 | S. cerevisiae deletion strains, locus YMR058W, strain fet3, hits give low values 1.01 | S. cerevisiae deletion strains, locus YMR078C, strain ctf18, hits give low values 0.976 | S. cerevisiae deletion strains, locus YMR125W, strain sto1, hits give low values 0.962 | S. cerevisiae deletion strains, locus YMR129W, hits give low values 1.02 | S. cerevisiae deletion strains, locus YMR205C, strain PFK2, hits give low values 1 | S. cerevisiae deletion strains, locus YMR223W, strain ubp8, hits give low values 0.98 | S. cerevisiae deletion strains, locus YMR231W, strain pep5, hits give low values 1.03 | S. cerevisiae deletion strains, locus YMR263W, strain SAP30, hits give low values 0.997 | S. cerevisiae deletion strains, locus YMR307W, strain GAS1, hits give low values 1.02 | S. cerevisiae deletion strains, locus YNL067W, strain RPL9B, hits give low values 1.01 | S. cerevisiae deletion strains, locus YNL071W, strain lat1, hits give low values 1.02 | S. cerevisiae deletion strains, locus YNL128W, strain TEP1, hits give low values 0.965 | S. cerevisiae deletion strains, locus YNL183C, strain NPR1, hits give low values 0.98 | S. cerevisiae deletion strains, locus YNL209W, strain ssb2, hits give low values 1.02 | S. cerevisiae deletion strains, locus YNL233W, strain BNI4, hits give low values 1.01 | S. cerevisiae deletion strains, locus YNL248C, strain rpa49, hits give low values 0.923 | S. cerevisiae deletion strains, locus YNL250W, strain rad50, hits give low values 0.985 | S. cerevisiae deletion strains, locus YNL271C, strain bni1, hits give low values 0.97 | S. cerevisiae deletion strains, locus YNL298W, strain CLA4, hits give low values 0.975 | S. cerevisiae deletion strains, locus YNL307C, strain MCK1, hits give low values 0.978 | S. cerevisiae deletion strains, locus YNL322C, strain KRE1 (second series), hits give low values 1.03 | S. cerevisiae deletion strains, locus YNL322C, strain KRE1, hits give low values 0.991 | S. cerevisiae deletion strains, locus YNR049C, strain mso1, hits give low values 1.02 | S. cerevisiae deletion strains, locus YNR052C, strain pop2, hits give low values 0.966 | S. cerevisiae deletion strains, locus YOL006C, strain TOP1, hits give low values 0.984 | S. cerevisiae deletion strains, locus YOL012C, strain htz1 0.838 | S. cerevisiae deletion strains, locus YOL147C, strain pex11, hits give low values 0.978 | S. cerevisiae deletion strains, locus YOR001W, strain rrp6, hits give low values 1.03 | S. cerevisiae deletion strains, locus YOR061W, strain CKA2, hits give low values 0.99 | S. cerevisiae deletion strains, locus YOR069W, strain VPS5, hits give low values 0.981 | S. cerevisiae deletion strains, locus YOR070C, strain gyp1, hits give low values 1.02 | S. cerevisiae deletion strains, locus YOR080W, strain dia2, hits give low values 1.03 | S. cerevisiae deletion strains, locus YOR083W, strain WHI5, hits give low values 0.985 | S. cerevisiae deletion strains, locus YOR106W, strain vam3, hits give low values 0.981 | S. cerevisiae deletion strains, locus YOR136W, strain idh2, hits give low values 0.976 | S. cerevisiae deletion strains, locus YOR144C, strain elg1, hits give low values 0.978 | S. cerevisiae deletion strains, locus YOR184W, strain ser1, hits give low values 0.986 | S. cerevisiae deletion strains, locus YOR231W, strain MKK1, hits give low values 1.05 | S. cerevisiae deletion strains, locus YOR265W, strain rbl2, hits give low values 1.01 | S. cerevisiae deletion strains, locus YOR270C, strain vph1, hits give low values 1.01 | S. cerevisiae deletion strains, locus YOR290C, strain snf2, hits give low values 1.03 | S. cerevisiae deletion strains, locus YOR316C, strain cot1, hits give low values 0.965 | S. cerevisiae deletion strains, locus YPL051W, strain arl3, hits give low values 1.01 | S. cerevisiae deletion strains, locus YPL078C, strain atp4, hits give low values 0.974 | S. cerevisiae deletion strains, locus YPL106C, strain sse1, hits give low values 1.06 | S. cerevisiae deletion strains, locus YPL240C, strain hsp82, hits give low values 1.02 | S. cerevisiae deletion strains, locus YPL241C, strain CIN2, hits give low values 0.991 | S. cerevisiae deletion strains, locus YPL256C, strain CLN2, hits give low values 1.05 | S. cerevisiae deletion strains, locus YPR119W, strain clb2, hits give low values 0.982 | S. cerevisiae deletion strains, locus YPR141C, strain kar3, hits give low values 0.974 | S. cerevisiae deletion strains, locus YPR163C, strain tif3, hits give low values 0.975 | S. cerevisiae deletion strains, locus YPR167C, strain met16, hits give low values 0.981 | S. cerevisiae deletion strains, strain wtn01, hits give low values 0.971 | S. cerevisiae strains, strain wild type, hits give low values 0.996
